Source: PubChem BioAssay (Tox21)
A number with no mark means an inactive call. Results filed as inconclusive are left out. Where a call stands in place of a potency, no number is given. Activity calls are given as the source filed them. Unless noted, the call rests on the fitted dose curve.

Columns and labels:
[1] = target: Acetylcholinesterase (Homo sapiens) (UniProt P22303); assay: Acetylcholinesterase (AChE) small molecule antagonists: colormetric cell-based qHTS assay (AID 1347395); further: nearly all actives have a fitted effect of over 30% in size; further: potency means the concentration at half of the fitted maximal effect
Sequence of Acetylcholinesterase (Homo sapiens) (P22303 whole entry, looked up): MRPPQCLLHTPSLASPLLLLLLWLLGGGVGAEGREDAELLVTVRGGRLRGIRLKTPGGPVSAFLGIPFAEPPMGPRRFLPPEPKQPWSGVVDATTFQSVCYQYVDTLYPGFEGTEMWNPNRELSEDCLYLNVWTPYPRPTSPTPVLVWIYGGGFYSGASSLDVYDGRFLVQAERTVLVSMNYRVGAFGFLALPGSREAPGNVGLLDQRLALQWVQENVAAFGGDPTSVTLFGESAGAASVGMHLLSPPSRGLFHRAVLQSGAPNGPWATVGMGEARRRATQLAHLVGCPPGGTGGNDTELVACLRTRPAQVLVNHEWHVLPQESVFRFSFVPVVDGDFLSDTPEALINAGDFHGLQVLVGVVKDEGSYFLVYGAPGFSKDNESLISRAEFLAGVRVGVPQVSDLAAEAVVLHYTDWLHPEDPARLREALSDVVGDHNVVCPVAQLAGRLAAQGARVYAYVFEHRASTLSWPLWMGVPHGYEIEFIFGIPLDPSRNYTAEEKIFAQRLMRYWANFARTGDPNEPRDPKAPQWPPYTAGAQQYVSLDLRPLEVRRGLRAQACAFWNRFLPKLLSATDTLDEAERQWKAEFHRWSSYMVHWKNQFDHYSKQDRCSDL
Summary of the method: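 Colorimetric read-out: DTNB detects thiocholine released when cellular AChE in SH-SY5Y cells hydrolyses acetylthiocholine. Cells attached overnight, received compound for 30 min at 37 C, then substrate mix for 90 min at 37 C.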

[2] = target: Acetylcholinesterase (Homo sapiens) (UniProt P22303); assay: Acetylcholinesterase (AChE) small molecule antagonists: enzyme-based qHTS assay (AID 1347397); settings: Potency: AChE enzyme activity inhibition; outcome: AChE enzyme activity inhibition; further: nearly all actives have a fitted effect of over 55% in size; further: potency means the concentration at half of the fitted maximal effect
Summary of the method: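 Compound or DMSO vehicle was pin-transferred onto recombinant human AChE (50 mU/mL as dispensed) and left 30 min at room temperature. Acetylthiocholine with DTNB then started the reaction, read colorimetrically 10 min later.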

[3] = target: Acetylcholinesterase (Homo sapiens) (UniProt P22303); assay: Acetylcholinesterase (AChE) small molecule antagonists: fluorescence cell-based qHTS assay (AID 1347398); settings: Potency: AChE activity; outcome: AChE activity; further: nearly all actives have a fitted effect of over 50% in size; further: potency means the concentration at half of the fitted maximal effect
Summary of the method: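 Using neuroblastoma SH-SY5Y cells as the enzyme source, test chemicals are preincubated 30 min at 37 C; AChE-driven acetylthiocholine cleavage is then quantified by thiocholine-dependent Thiolite Green fluorescence after 40 min at room temperature.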

[4] = target: Acetylcholinesterase (Homo sapiens) (UniProt P22303); assay: Acetylcholinesterase (AChE) small molecule antagonists: enzyme-based qHTS assay with human liver microsomes (AID 1347399); settings: Potency: qHTS inhibition; outcome: qHTS inhibition; further: nearly all actives have a fitted effect of over 60% in size; further: potency means the concentration at half of the fitted maximal effect
Summary of the method: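 Recombinant human AChE (50 mU/mL in the enzyme mix) and human liver microsomes (0.25 mg/mL final) were preincubated with compound and NADPH (0.25 mg/mL final) for 30 min at 37 C. Acetylthiocholine/DTNB was then added; thiocholine was read colorimetrically after 10 min at room temperature.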

[5] = qHTS assay for small molecule agonists of the p53 signaling pathway (AID 651631); further: nearly all actives have a fitted effect of over 15% in size
Summary of the method: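 Read-out is beta-lactamase FRET fluorescence measured 2 h after substrate addition at room temperature, in HCT-116 cells with a p53 response element-driven reporter exposed to compounds for 16 h at 37 °C.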

[6] = target: Aromatase (Homo sapiens) (UniProt P11511); assay: qHTS assay to identify aromatase inhibitors (AID 743083; active means well fitted curve in the direction sought with a large enough effect in the repeat runs; an effect the other way counts as inactive or inconclusive; further: series mostly up to about 70 µM; nearly all actives have a fitted effect of over 55% in size)
Sequence of Aromatase (Homo sapiens) (P11511 whole entry, looked up): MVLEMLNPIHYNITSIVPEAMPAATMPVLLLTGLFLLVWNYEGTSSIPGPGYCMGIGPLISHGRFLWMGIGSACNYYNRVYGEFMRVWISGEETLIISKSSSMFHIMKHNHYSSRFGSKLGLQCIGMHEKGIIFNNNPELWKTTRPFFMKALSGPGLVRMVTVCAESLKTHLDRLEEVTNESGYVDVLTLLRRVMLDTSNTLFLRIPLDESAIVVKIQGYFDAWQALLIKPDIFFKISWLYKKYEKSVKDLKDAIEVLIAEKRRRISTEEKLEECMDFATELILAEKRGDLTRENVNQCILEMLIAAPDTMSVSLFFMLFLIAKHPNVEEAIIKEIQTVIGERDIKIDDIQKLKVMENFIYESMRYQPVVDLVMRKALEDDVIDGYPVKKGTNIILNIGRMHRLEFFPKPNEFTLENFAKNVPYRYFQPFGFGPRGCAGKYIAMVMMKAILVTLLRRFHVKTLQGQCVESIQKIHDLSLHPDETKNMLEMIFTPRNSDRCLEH

[7] = target: Aryl hydrocarbon receptor (Homo sapiens) (UniProt P35869); assay: qHTS assay to identify small molecule that activate the aryl hydrocarbon receptor (AhR) signaling pathway (AID 743085; active means well fitted curve in the direction sought with a large enough effect in the repeat runs; an effect the other way counts as inactive or inconclusive;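 further: HG2L7.5c1 human HepG2 liver cells with stably integrated DRE-driven firefly reporter; series mostly up to about 70 µM; nearly all actives have a fitted effect of over 15% in size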)
Sequence of Aryl hydrocarbon receptor (Homo sapiens) (P35869 whole entry, looked up): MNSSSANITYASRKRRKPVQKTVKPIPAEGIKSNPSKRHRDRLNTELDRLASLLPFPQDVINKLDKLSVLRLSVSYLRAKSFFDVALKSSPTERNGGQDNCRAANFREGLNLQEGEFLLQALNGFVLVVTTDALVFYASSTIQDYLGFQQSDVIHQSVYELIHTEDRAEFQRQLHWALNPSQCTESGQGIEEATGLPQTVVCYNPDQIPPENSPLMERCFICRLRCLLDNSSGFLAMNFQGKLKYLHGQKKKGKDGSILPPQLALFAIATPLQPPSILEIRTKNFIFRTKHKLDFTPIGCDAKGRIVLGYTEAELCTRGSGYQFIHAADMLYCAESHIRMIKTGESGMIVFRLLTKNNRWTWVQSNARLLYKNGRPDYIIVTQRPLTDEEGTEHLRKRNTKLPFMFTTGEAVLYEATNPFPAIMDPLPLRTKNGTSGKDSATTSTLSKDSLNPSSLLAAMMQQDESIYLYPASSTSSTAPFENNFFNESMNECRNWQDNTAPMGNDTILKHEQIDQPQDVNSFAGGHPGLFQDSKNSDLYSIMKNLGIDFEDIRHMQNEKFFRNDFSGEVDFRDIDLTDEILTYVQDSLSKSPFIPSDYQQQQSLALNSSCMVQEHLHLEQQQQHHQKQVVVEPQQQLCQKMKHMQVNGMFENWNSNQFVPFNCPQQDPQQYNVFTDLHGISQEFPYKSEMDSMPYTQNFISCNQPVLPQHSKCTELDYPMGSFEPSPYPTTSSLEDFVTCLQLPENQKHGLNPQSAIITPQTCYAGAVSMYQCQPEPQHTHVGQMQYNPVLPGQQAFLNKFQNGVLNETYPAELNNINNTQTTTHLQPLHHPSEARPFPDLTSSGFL
Summary of the method: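 Cell line HG2L7.5c1 (human hepatoma, 20× DRE-luc). Plated, 5 h 37C, compound/DMSO added, 24 h 37C. CellTiter-Fluor 30 min 37C → fluorescence; then ONE-Glo 30 min RT → luminescence.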

[8] = qHTS assay for small molecule activators of the heat shock response signaling pathway (AID 743210; active means well fitted activation curve with a large enough effect in the signal ratio in the repeat runs, with a control signal flat, not every such curve was filed as active; the % refers to the signal ratio; further: series mostly up to about 63 µM)
Summary of the method: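 Heat shock element–beta-lactamase HeLa reporter cells; qHTS with compounds for 5 h at 37 C; detection by FRET substrate fluorescence after 2.5 h at RT.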

[9] = target: Glucocorticoid receptor (Homo sapiens) (UniProt P04150); assay: qHTS assay to identify small molecule antagonists of the glucocorticoid receptor (GR) signaling pathway (AID 720692; active means well fitted inhibition curve with a large enough effect in the signal ratio in the repeat runs, not every such curve was filed as active; the % refers to the signal ratio)
Sequence of Glucocorticoid receptor (Homo sapiens) (P04150 whole entry, looked up): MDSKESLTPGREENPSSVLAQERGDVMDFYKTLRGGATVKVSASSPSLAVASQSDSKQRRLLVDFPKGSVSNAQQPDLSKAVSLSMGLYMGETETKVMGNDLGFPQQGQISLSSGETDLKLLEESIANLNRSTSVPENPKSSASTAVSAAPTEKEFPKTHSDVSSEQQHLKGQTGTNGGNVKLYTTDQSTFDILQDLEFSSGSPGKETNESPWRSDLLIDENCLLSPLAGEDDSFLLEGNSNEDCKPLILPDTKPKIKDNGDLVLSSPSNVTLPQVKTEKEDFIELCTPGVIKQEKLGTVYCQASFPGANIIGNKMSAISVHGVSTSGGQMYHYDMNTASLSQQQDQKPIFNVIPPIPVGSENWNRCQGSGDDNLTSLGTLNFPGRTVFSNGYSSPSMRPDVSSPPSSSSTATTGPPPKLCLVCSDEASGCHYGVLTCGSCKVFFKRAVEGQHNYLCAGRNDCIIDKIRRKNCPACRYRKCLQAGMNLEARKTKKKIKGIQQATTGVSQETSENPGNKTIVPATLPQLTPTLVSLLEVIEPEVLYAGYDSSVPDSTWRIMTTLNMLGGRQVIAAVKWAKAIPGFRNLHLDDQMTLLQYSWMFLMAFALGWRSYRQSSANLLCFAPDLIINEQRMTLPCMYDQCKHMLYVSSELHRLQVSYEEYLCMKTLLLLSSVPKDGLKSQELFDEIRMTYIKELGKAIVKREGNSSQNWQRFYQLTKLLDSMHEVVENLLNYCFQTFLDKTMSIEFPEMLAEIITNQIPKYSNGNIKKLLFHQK
Summary of the method: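 Inhibition of dexamethasone-driven (5 nM final) beta-lactamase expression was measured in GRE-reporter HeLa cells over 18 h at 37C. Fluorescence was read after 2 h with the B/G FRET substrate at room temperature.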

## O=C1C=CC(=O)N1c1cccc(N2C(=O)C=CC2=O)c1
[1]
  Potency: inactive
[2]
  Potency: inactive
[3]
  Potency: 44.8 µM (active)
[4]
  Potency: inactive

## CC(C)(C)c1cc(CCC(=O)NN)cc(C(C)(C)C)c1O
[1]
  Potency: inactive
[2]
  Potency: inactive
[3]
  Potency: inactive
[4]
  Potency: inactive

## CC1COc2ccccc2N1 (stereo not drawn)
[1]
  Potency: inactive
[2]
  Potency: inactive
[3]
  Potency: inactive
[4]
  Potency: inactive

## CCNC(=O)C(C)OC(=O)Nc1ccccc1 (stereo not drawn)
[1]
  Potency: inactive
[2]
  Potency: inactive
[3]
  Potency: inactive
[4]
  Potency: inactive

## Oc1ccc(-c2ccc(O)cc2)cc1
[1]
  Potency: inactive
[2]
  Potency: inactive
[3]
  Potency: inactive
[4]
  Potency: inactive

## CCCCNCCCC
[1]
  Potency: inactive
[2]
  Potency: inactive
[3]
  Potency: inactive
[4]
  Potency: inactive

## CC(=O)Nc1ccc(S(=O)(=O)Cl)cc1
[1]
  Potency: inactive
[2]
  Potency: inactive
[3]
  Potency: inactive
[4]
  Potency: inactive

## CC1=CC=C(C(C)C)CC1
[1]
  Potency: inactive
[2]
  Potency: inactive
[3]
  Potency: inactive
[4]
  Potency: inactive

## Cc1ccc2sc3cccc(C)c3c2c1
[1]
  Potency: inactive
[2]
  Potency: inactive
[3]
  Potency: inactive
[4]
  Potency: inactive

## Clc1cccnc1
[1]
  Potency: inactive
[2]
  Potency: inactive
[3]
  Potency: inactive
[4]
  Potency: inactive

## C=CCCCCCCCCCCCC
[1]
  Potency: inactive
[2]
  Potency: inactive
[3]
  Potency: inactive
[4]
  Potency: inactive

## CC(=O)c1cccc([N+](=O)[O-])c1
[1]
  Potency: inactive
[2]
  Potency: inactive
[3]
  Potency: inactive
[4]
  Potency: inactive

## C[C@H](CCC(=O)O)[C@H]1CC[C@H]2[C@@H]3[C@H](O)C[C@@H]4C[C@H](O)CC[C@]4(C)[C@H]3C[C@H](O)[C@]12C
[1]
  Potency: inactive
[2]
  Potency: inactive
[3]
  Potency: inactive
[4]
  Potency: inactive

## O=[N+]([O-])c1ccc(Cl)cc1Cl
[1]
  Potency: inactive
[2]
  Potency: inactive
[3]
  Potency: inactive
[4]
  Potency: inactive

## O=c1cc(CO)occ1O
[1]
  Potency: inactive
[2]
  Potency: inactive
[3]
  Potency: inactive
[4]
  Potency: inactive

## CC(=O)CC(C)C
[5]
  Potency: inactive
[6]
  Potency: inactive
[7]
  outcome: inactive
[8]
  outcome: inactive
[1]
  Potency: inactive
[2]
  Potency: inactive
[3]
  Potency: inactive
[4]
  Potency: inactive

## Brc1cc(Br)c(Oc2cc(Br)c(Br)cc2Br)cc1Br
[7]
  outcome: inactive
[1]
  Potency: inactive
[2]
  Potency: inactive
[3]
  Potency: inactive
[4]
  Potency: inactive

## Nc1ccc(F)c([N+](=O)[O-])c1
[1]
  Potency: inactive
[2]
  Potency: inactive
[4]
  Potency: inactive

## O=C1Cc2ccccc2N1c1c(Cl)cccc1Cl
[1]
  Potency: inactive
[2]
  Potency: inactive
[3]
  Potency: inactive
[4]
  Potency: inactive

## CCc1cccc(CC)c1NC(=O)C(=O)O
[1]
  Potency: inactive
[2]
  Potency: inactive
[3]
  Potency: inactive
[4]
  Potency: inactive

## CN(C)C(=O)Nc1ccc(Oc2ccc(Cl)cc2)cc1
[1]
  Potency: inactive
[2]
  Potency: inactive
[3]
  Potency: inactive
[4]
  Potency: inactive

## N#Cc1ccc(C/C(=N/NC(=O)Nc2ccc(OC(F)(F)F)cc2)c2cccc(C(F)(F)F)c2)cc1
[1]
  Potency: inactive
[2]
  Potency: inactive
[3]
  Potency: inactive
[4]
  Potency: inactive

## O=C(Oc1ccccc1)c1ccccc1C(=O)Oc1ccccc1
[6]
  Potency: inactive
[1]
  Potency: inactive
[2]
  Potency: inactive
[3]
  Potency: inactive
[4]
  Potency: inactive

## O=C1OC(=O)c2ccccc21
[1]
  Potency: inactive
[2]
  Potency: inactive
[3]
  Potency: inactive
[4]
  Potency: inactive

## CCC/C=C/CO
[1]
  Potency: inactive
[2]
  Potency: inactive
[3]
  Potency: inactive
[4]
  Potency: inactive

## OCCCC1CCCCC1
[1]
  Potency: inactive
[2]
  Potency: inactive
[3]
  Potency: inactive
[4]
  Potency: inactive

## CCCCC1CCCCC(=O)O1 (stereo not drawn)
[1]
  Potency: inactive
[2]
  Potency: inactive
[3]
  Potency: inactive
[4]
  Potency: inactive

## N#Cc1ccc(C2CCCc3cncn32)cc1 (stereo not drawn)
[1]
  Potency: inactive
[2]
  Potency: inactive
[3]
  Potency: inactive
[4]
  Potency: inactive

## Cc1cc(C)c(N)cc1C
[6]
  Potency: inactive
[7]
  outcome: inactive
[1]
  Potency: inactive
[2]
  Potency: inactive
[3]
  Potency: inactive

## Cc1ccc(C)c(N)c1
[5]
  Potency: inactive
[1]
  Potency: inactive
[2]
  Potency: inactive
[3]
  Potency: inactive
[4]
  Potency: inactive

## CCC(=O)OCCOc1ccccc1
[1]
  Potency: inactive
[2]
  Potency: inactive
[3]
  Potency: inactive
[4]
  Potency: inactive

## CC(CO)(CO)[N+](=O)[O-]
[9]
  Potency: inactive
[6]
  Potency: inactive
[1]
  Potency: inactive
[2]
  Potency: inactive
[3]
  Potency: inactive
[4]
  Potency: inactive

## Cc1ccccc1C
[5]
  Potency: inactive
[9]
  Potency: inactive
[1]
  Potency: inactive
[2]
  Potency: inactive
[3]
  Potency: inactive
[4]
  Potency: inactive

## CN1CCC(N(Cc2cccs2)c2ccccc2)CC1
[9]
  Potency: inactive
[7]
  outcome: inactive
[1]
  Potency: inactive
[2]
  Potency: inactive
[3]
  Potency: inactive
[4]
  Potency: inactive

## N=C(N=C(N)N)N1CCOCC1
[1]
  Potency: inactive
[2]
  Potency: inactive
[3]
  Potency: inactive
[4]
  Potency: inactive

## O=CC(=O)c1ccccc1
[1]
  Potency: 2 µM (active)
[2]
  Potency: 5.03 µM (active)
[3]
  Potency: 0.283 µM (active)
[4]
  Potency: 35.6 µM (active)

## CC(N=C(NC#N)Nc1ccncc1)C(C)(C)C (stereo not drawn)
[1]
  Potency: inactive
[2]
  Potency: inactive
[3]
  Potency: inactive
[4]
  Potency: inactive

## COc1ccc(C(=O)Nc2ccccc2)cc1[N+](=O)[O-]
[1]
  Potency: 35.9 µM (active)
[2]
  Potency: inactive
[4]
  Potency: inactive

## C=Cc1ccc(C=C)cc1
[1]
  Potency: inactive
[2]
  Potency: inactive
[3]
  Potency: inactive
[4]
  Potency: inactive
